Screen size: about 1,200 compounds; about 130 (11%) were called active. Only a sample is shown. A number with no mark means an inactive call. Cut-off read from the data, not from the text of the source: active = activation above about 120%; inactive = the rest.
test: NF-kB reporter activators in human cells, counter-screen for STAT3 activator project (AID 1309); details: NF-kappaB reporter activation, at 5.7 µM, stronger effect = higher value;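 note: reporter induced by TNF-alpha stimulation; 100% = median of stimulated DMSO wells and 0% = no signal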

| SMILES | activation (% of control) |
| --- | --- |
| CCSc1nnc(-c2cc3c(s2)-c2ccccc2CC3)o1 | 118% |
| Cc1nc(N=C(N)N)nc2c(C)cccc12 | 110% |
| COc1ccccc1N1CCN(C(=O)c2cc3c(-c4ccc(Cl)cc4)nn(C)c3s2)CC1 | 101% |
| CSCCC(NC(=O)c1ccco1)C(=O)OCC(=O)Nc1ncc(Cl)c(C)c1Cl (stereo not drawn) | 97.1% |
| O=C(Nc1cc(C(F)(F)F)ccc1Cl)c1cc(C2CC2)on1 | 100% |
| Cc1ccc(/C=N/NC(=O)COc2ccccc2-c2ccccc2)cc1 | 155% (active) |
| COc1cc(OC)cc(C(=O)N[C@H](C(=O)Nc2nc3ccccc3[nH]2)C(C)C)c1 | 138% (active) |
| CCOC(=O)N1CCN(CC(=O)Nc2cc(C)nn2-c2nc3ccccc3s2)CC1 | 106% |
| Cc1ccc(NC(=O)c2cc([N+](=O)[O-])ccc2Cl)c(O)c1 | 107% |
| N#Cc1ccccc1NC(=O)COc1c(Br)cc(Br)c2cccnc12 | 107% |
| CC(C)CNC(=O)COC(=O)/C=C/c1ccccc1[N+](=O)[O-] | 97.8% |
| COc1ccc(Cl)cc1NC(=O)c1oc(C)nc1C | 108% |
| Cc1ccc(-c2cc(C(=O)Nc3nn[nH]n3)c3ccccc3n2)c(C)c1 | 99.3% |
| COc1ccccc1-c1nnc(SCC(=O)N2CC(C)CC(C)C2)o1 (stereo not drawn) | 101% |
| N#Cc1c(C(F)(F)F)cc(-c2ccc(Cl)cc2)nc1SCC(=O)O | 107% |
| Cc1ccc(Nc2nc(-c3sc(NC(=O)c4ccccc4)nc3C)cs2)cc1 | 102% |
| Oc1cccc(C2c3[nH]c4ccccc4c3CCN2Cc2cnn(-c3ccccc3)c2)c1 (stereo not drawn) | 105% |
| Cc1cccc(N(CC(=O)N=Nc2c(O)[nH]c3ccccc23)S(C)(=O)=O)c1C | 103% |
| COc1ccc(-c2c3c(=O)n(C)c(=O)n(C)c3cn2-c2cccc(OC)c2)cc1 | 103% |
| OC(COc1ccc2ccccc2c1)CN1CCOCC1 (stereo not drawn) | 107% |
| Cc1ccc(S(=O)(=O)Nc2nc3ccccc3nc2N2CCc3ccccc3C2)cc1 | 107% |
| O=C(Cc1c[nH]c2ccccc12)OCCOC(=O)Cc1c[nH]c2ccccc12 | 99.2% |
| O=C(C1CCN(S(=O)(=O)Cc2ccccc2)CC1)N1CCCc2ccccc21 | 108% |
| Cc1nc2ccccc2cc1O | 98% |

| SMILES | activation (% of control) |
| --- | --- |
| CCCCC(=O)Nc1nc(C)c(-c2csc(Nc3ccc(Cl)cc3)n2)s1 | 101% |
| Cc1cccc(C(=O)N2CCc3c([nH]c4ccccc34)C2CC(C)C)n1 (stereo not drawn) | 110% |
| Cc1ccc(OCc2nnc(SC3CCc4ccccc4C3=O)n2C)cc1 (stereo not drawn) | 111% |
| Cn1cccc1C(=O)Nc1nccs1 | 111% |
| COc1ccc(NC(=O)ON=C2c3ccccc3-c3ccccc32)cc1 | 108% |
| CCOC(=O)C1CCN(c2ncnc3c2oc2ccc(Br)cc23)CC1 | 102% |
| COc1ccc(C2c3[nH]c4ccccc4c3CCN2CCCn2cccn2)cc1C (stereo not drawn) | 102% |
| O=C(O)CSCc1nc2ccccc2s1 | 112% |
| COc1ccccc1-c1nnc(NC(=O)c2ccc3ncsc3c2)o1 | 127% (active) |
| CC(=O)Nc1ccc(NC(=O)COc2ccccc2C(=O)Nc2cccc(Cl)c2Cl)cc1 | 102% |
| Cc1ccc(N=Nc2c(C)[nH]n(-c3ccccc3)c2=O)cc1 | 106% |
| COc1ccc(C)cc1NC(=O)c1[nH]c(C)c(C(C)=O)c1C | 99.2% |
| NC(=O)CSc1c[nH]c2ccccc12 | 102% |
| COC(=O)c1[nH]c2cccc(C)c2c1NC(=O)CN1CCCc2ccccc21 | 96.7% |
| CCOC(=O)CN(C)Cc1c[nH]c2ccccc12 | 105% |
| COc1ccccc1C1C2=C(COC2=O)Nc2cc3c(cc21)OCO3 (stereo not drawn) | 166% (active) |
| O=c1[nH]c(CSc2ncc(-c3ccc(F)cc3)n2Cc2ccco2)nc2ccccc12 | 107% |
| Cc1cccc(C(=O)Nc2nnc(Cc3c[nH]c4ccccc34)s2)c1 | 101% |
| C=CCCC(=O)Nc1nc(C)c(-c2csc(Nc3ccc(Cl)cc3)n2)s1 | 107% |
| O=C1CCCN1CCCNc1ncnc2c1[nH]c1ccccc12 | 100% |
| COc1cccc(/C=C(/CC(=O)Nc2ccc(N3CCOCC3)cc2)c2nc3ccccc3s2)c1 | 114% |
| O=C(O)CS/C(=C\c1ccc(F)cc1)c1nc2ccccc2s1 | 116% |
| CN1CCN(c2ccc([N+](=O)[O-])c(Sc3nc4ccccc4[nH]3)c2)CC1 | 102% |
| c1ccc(-c2cn3c(n2)CCc2ccc4cccnc4c2-3)cc1 | 106% |
